Source: PubChem (The Scripps Research Institute Molecular Screening Center)
MITF primary: inhibitors of human MITF; O75030; AlphaScreen MITF homodimerization, bead proximity signal; inhibition, % at 2.6 µM; 650,000 tested, 0.91% active; AID 1259374; in the data active = inhibition above about 50%;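 also: 0% = vehicle wells with protein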
FBW7 act: activators of human E3 ligase FBW7; 650,000 tested, 0.13% active; AlphaScreen FBW7–phospho-cyclin E peptide binding, activator screen; normalized activity (activation), % at 26.1 µM; Q969H0; AID 1259310; in the data active = normalized activity above about 1.9%;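 also: purified mutant Fbw7 with reduced substrate affinity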
GPR151 ag: activates the human receptor GPR151 | Q8TDV0 | PathHunter beta-arrestin GPR151 cells, luminescence | activation, % at 11.2 µM | 650,000 tested, 1% active; in the data active = activation above about 4.9%;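 also: 0% = median of compound wells and 100% = cells with positive control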
Target sequence (Q8TDV0 whole entry, looked up): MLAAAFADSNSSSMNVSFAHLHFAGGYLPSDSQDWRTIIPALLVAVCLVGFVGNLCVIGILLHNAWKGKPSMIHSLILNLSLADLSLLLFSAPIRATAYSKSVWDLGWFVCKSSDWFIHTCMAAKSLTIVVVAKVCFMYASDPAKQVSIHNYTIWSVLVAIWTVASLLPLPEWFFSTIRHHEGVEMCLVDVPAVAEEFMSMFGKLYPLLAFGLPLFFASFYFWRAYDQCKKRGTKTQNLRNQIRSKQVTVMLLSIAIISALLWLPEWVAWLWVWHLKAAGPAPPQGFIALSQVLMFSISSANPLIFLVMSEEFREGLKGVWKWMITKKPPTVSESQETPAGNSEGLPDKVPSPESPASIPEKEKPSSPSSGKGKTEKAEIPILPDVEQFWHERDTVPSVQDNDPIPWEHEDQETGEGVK
TEAD-YAP inh: TEAD-YAP interaction inhibition. HEK-TIYL cells, TEAD-Gal4/YAP UAS-luciferase luminescence. inhibition, % at 9.12 µM. 640,000 tested, 1.4% active. AID 1259422; in the data active = inhibition above about 32%;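 also: 0% = median of test compound wells and 100% = reference inhibitor wells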
* hit, by the source's call. Hits are enriched below; roughly 3.4% of the tested compounds scored in any of these assays.

SMILES	MITF primary	FBW7 act	GPR151 ag	TEAD-YAP inh
CC1=C/C(=N\S(=O)(=O)c2ccc(C)cc2)C=CC1=O	71*	0	1	2
COc1ccc(C(=O)NC(=S)Nc2cccc(NC(=O)c3ccco3)c2)cc1	9	0	-1	33*
O=C1COc2cc(S(=O)(=O)Nc3cc(C(F)(F)F)cc(C(F)(F)F)c3)ccc2N1	-13	7.8*	0	5
CC(=O)Nc1ccc(NC(=O)c2cc(C)ccc2C)cc1	10	0	0	-1
CCOC(=O)c1ccc(NC(c2ccc(O)cc2O)P(=O)(OCC)OCC)cc1 (configuration not stated)	52*	1	-1	-7
CC1CN(CCOc2cccc(C(F)(F)F)c2)CC(C)O1 (configuration not stated)	39	1	-1	-7
COCCCNC(=O)CSc1nc(Nc2cc(OC)cc(OC)c2)c2ccccc2n1	3	0	-1	4
Cc1cnc(Nc2ccncn2)nc1NC1CCN(Cc2ccccc2)CC1	-12	0	-3	24
COc1ccccc1CN1C(=O)C2C(C(=O)Nc3ccc(C(C)C)cc3)C3C=CC2(O3)C1C(=O)NC1CCCCC1C (configuration not stated)	18	0	0	-4
NC(=O)c1ccsc1NC(=O)c1ccc(N2CCCCC2)c([N+](=O)[O-])c1	4	0	0	-58
O=C(NCCCN1CCOCC1)c1ccc([N+](=O)[O-])o1	14	0	-1	10
COC(=O)c1c(-c2ccc(C)c(C)c2)csc1NC(=O)CCCC(=O)O	-8	0	0	33*
c1ccc2c(c1)CC(c1nc3ccc(-c4ccncc4)cc3[nH]1)CCO2 (configuration not stated)	-12	0	0	41*
OCC1CCCN1c1nc(NC2CC2)c2ncn(C3CCCCC3)c2n1 (configuration not stated)	7	0	-1	20
CC(=O)Nc1ccc(Nc2nc(Nc3nccc4ccccc34)ncc2C)cc1	3	0	0	8
COc1ccc(CSc2n[nH]c(C)n2)cc1	7	0	0	64*
Cc1ccc(/C=N/NC(=O)CNc2cccc(C)c2)cc1	5	0	2	38*
COc1cc(/C=N/n2c(-c3ccco3)n[nH]c2=S)cc(OC)c1OC(C)=O	3	0	0	4
CC(C)Cc1ccc(S(=O)(=O)Nc2ccc3c(c2)n(C)c(=O)n3C)cc1	1	0	1	33*
COCc1ccc(-c2ccc(OC3CCNCC3)cc2)cc1	-5	0	0	38*
CCOC(=O)c1cc2c(=O)n3ccccc3nc2n(CCOC)c1=NC(=O)C(C)(C)C	-1	0	2	1
Cn1c(N)c(C#N)c2nc3ccccc3nc21	8	1	1	-2
O=C(NC1CC1)c1ccc(-c2nc(NCCO)c3ncn(-c4ccccc4)c3n2)cc1	10	0	0	68*
COc1cc(C(=O)N2CCN(Cc3ccc(C(F)(F)F)cc3)CC2)cc(OC)c1OC	27	1	1	-2
Cc1ccc(-n2nc3c(c2NC(=O)c2cc([N+](=O)[O-])ccc2Cl)CSC3)c(C)c1	16	0	1	71*
SMILES	MITF primary	FBW7 act	GPR151 ag	TEAD-YAP inh
CNS(=O)(=O)c1ccccc1Nc1cc(Nc2ccccc2S(=O)(=O)NC)c(C(F)(F)F)cn1	21	0	2	1
Cc1cc(C(=O)N2CCc3ccccc32)n(-c2ccccc2)n1	3	0	1	35*
COc1ccc(N2Cc3ccc(C(=O)N/N=C/c4ccco4)cc3C2)cc1	23	1	0	-21
CC1=C(C(=O)Nc2cccc(C)n2)C(c2ccccc2)C2=C(CCCC2=O)N1 (configuration not stated)	11	1	0	10
O=C(COc1ccccc1)Nc1ccc2nn(-c3ccccc3)nc2c1	-2	0	0	-11
COc1ccc(-c2cncc3ccc(C(=O)NCc4ccncc4)nc23)cc1	14	-1	-2	77*
CCc1c(C(=O)c2ccc(C)cc2)n2c(C)csc2[n+]1-c1ccccc1	2	0	2	40*
FC(F)(F)c1ccc(Cn2cnc3c(NC4CC4)nc(-c4csc5ccccc45)nc32)cc1	4	0	1	-6
COc1cc(CC(=O)OCC(=O)c2ccc(Br)cc2)cc(OC)c1OC	1	0	1	59*
CCOC(=O)C1=C(C)N=c2s/c(=C\c3ccc(OC(C)=O)c(OCC)c3)c(=O)n2C1c1ccc(OCC)c(OCC)c1 (configuration not stated)	6	0	2	10
CCOc1ccc(C(=O)Nc2ccc(S(=O)(=O)N3CCCCC3c3cccnc3)cc2)cc1 (configuration not stated)	2	0	1	33*
Cc1ccc(Cn2nnc3c(NC4CC4)nc(C)nc32)cc1	1	0	0	25
CCOc1ccc2nc(NC(=O)c3cccc([N+](=O)[O-])c3C)sc2c1	7	0	1	-11
COc1ccc(CCNc2cc(-c3csc4ccccc34)nc(N)n2)cc1	8	1	2	57*
O=Cc1ccccc1OCCCCOc1ccccc1C=O	-13	0	1	-6
N#CCC(=O)N/N=C/c1ccc(N2CCOCC2)o1	54*	0	-1	0
CC(C)(C)c1ccc(Oc2c(C(F)(F)F)oc3c(CN4CCCC4)c(O)ccc3c2=O)cc1	10	0	0	36*
O=C(Nc1ccc2c(c1)OCO2)c1ccccc1SCC(=O)N1CCc2ccccc21	-10	0	-1	36*
COc1ccc(/C=C2/C(=O)NC(=O)N(c3ccc(C(C)C)cc3)C2=O)cc1O	2	1.9*	-1	-7
Cc1nccn1CC(O)COc1cccc2ccccc12 (configuration not stated)	2	0	0	11
CCCNC(=O)c1cnc(Nc2nccc3ccccc23)s1	-1	0	-1	-51
CC(C)n1cnc2c(NCc3nc4ccccc4[nH]3)nc(Nc3nccc4ccccc34)nc21	4	1	0	43*
CCn1c(SCC(=O)Nc2ccc(C)c(C)c2)nnc1C1CC1	-2	0	1	13
CCOc1ccc(/C=c2\sc3nc(=O)c(C)nn3c2=O)cc1OC	8	0	0	16
CNC(=O)c1cc(F)ccc1Nc1cc(Nc2cc(-c3cncnc3)nc(C)n2)ncc1C(F)(F)F	-5	0	-1	55*
SMILES	MITF primary	FBW7 act	GPR151 ag	TEAD-YAP inh
CCN(CC)c1ccc(C(NC(=O)C(C)C)c2ccc3cccnc3c2O)cc1 (configuration not stated)	20	-1	-1	74*
Cc1cccc(Nc2c([N+](=O)[O-])ccc3nonc23)c1	-8	0	-1	3
Cc1cc(C)cc(OCC(=O)NNC(=O)c2cccc(C)c2)c1	7	0	0	5
CCc1nnc(NC(=O)CN2C(=O)/C(=C\c3ccc(OC)cc3)SC2=S)s1	9	0	0	0
Cc1ccc(OCC(=O)NC2CCCCC2)cc1C	-4	0	-1	-18
O=C(NCc1cccc(Cl)c1)C1CCN(Cc2cccnc2)CC1	5	0	0	5
